High-throughput results from PubChem.
Shown is part of a subset that was picked to be rich in hits.
DUX4 txn inh – blocks DUX4-driven transcriptional activation; 293T-iDUX4 ZSCAN4-Gaussia luciferase reporter, 24 h; active compounds read low; activity change, negative = inhibition, % (concentration not given with the values); actives 0.8% (n = 37,000);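 active = mean inhibition of at least 10% in the main channel, exceeding the control channel by a set limit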
Numbers stand for hits; . = inactive; ! = a repeat was not active.

SMILES	DUX4 txn inh
COc1ccccc1CN1CC[C@@H]2[C@H](CO)Nc3ccc(C#Cc4ccccc4)cc3[C@@H]21	.
CCC(=O)N1CCCCN2[C@H](C1)[C@@H](c1ccc(-c3cccc(C#N)c3)cc1)[C@@H]2CO	.
O=C(c1cccc(F)c1)N1CC[C@@H]2[C@H](CO)Nc3ccc(-c4ccccc4F)cc3[C@@H]21	-31.8
COCC#Cc1ccc([C@@H]2[C@H](CO)N3CCCCN(Cc4ccncc4)C[C@@H]23)cc1	.
N#Cc1cccc(-c2ccc([C@@H]3[C@@H](CO)N4CCCCN(Cc5ccccc5F)C[C@H]34)cc2)c1	-33.3
O=C(c1ccc(F)cc1)N1CC[C@@H]2[C@H](CO)Nc3ccc(C#CC4CC4)cc3[C@@H]21	.
N#Cc1cccc(-c2ccc(C3[C@@H]4CN(Cc5cocn5)C[C@H]3N4)cc2)c1 (stereo not given in full)	.
O=C(NCCN1CCCC1)[C@H]1[C@H](CO)[C@H]2Cn3c(cccc3=O)[C@@H]1N2C(=O)c1ccccc1	.
C/C=C/c1ccc([C@@H]2[C@@H](CO)N3CCCCN(C(=O)Nc4ccc(OC)cc4)C[C@@H]23)cc1	-27
COc1ccccc1C#Cc1ccc2c(c1)[C@@H]1NCC[C@@H]1[C@H](CO)N2	-22.5
CC(C)[C@H]1CC=CC[C@@H](C)Oc2ccccc2C(=O)N(C)[C@H](C(C)C)C(=O)N1 (mixture of isomers)	.
COc1ccccc1C#Cc1ccc2c(c1)[C@@H]1[C@@H](CCN1C(=O)c1ccncc1)[C@@H](CO)N2	.
CC(=O)N1CC(=O)N2[C@H](CO)[C@@H](c3ccc(C#Cc4cccnc4)cc3)[C@@H]2C1	.
COc1ccc2c3c([nH]c2c1)[C@@H](CO)N(C(=O)c1ccc(F)cc1)CC31CCN(C(=O)NC(C)C)CC1	-15.7
CC(=O)N(C)C[C@H]1OCc2ccccc2-c2c(n(C)c3ccccc23)C(=O)N([C@H](C)CO)C[C@@H]1C	.
COc1ccc2c3c(n(C)c2c1)[C@@H](CO)N(C(C)=O)CC31CCN(Cc2cncnc2)CC1	.
O=S(=O)(c1cccs1)N1CCCCN2[C@H](CO)[C@@H](c3ccc(Br)cc3)[C@H]2C1	.
OC[C@@H]1[C@@H](c2ccc(C#Cc3ccccc3)cc2)[C@H]2CN(Cc3cncnc3)CCCCN12	.
O=S(=O)(c1cccc(F)c1)N1[C@@H]2CNC[C@H]1C2c1ccc(-c2cccnc2)cc1 (stereo not given in full)	.
C/C=C/c1ccc([C@@H]2[C@@H](CO)N(C(=O)C3CCCC3)C23CN(C(=O)NC(C)C)C3)cc1	.
C[C@H]1CN([C@@H](C)CO)C(=O)c2c(c3ccccc3n2C)-c2ccccc2CO[C@H]1CN(C)C	.
COc1ccc2c3c([nH]c2c1)[C@H](CO)N(CC1CC1)CC31CN(C(=O)NC2CCCC2)C1	.
CS(=O)(=O)N1[C@H](C#N)[C@@H](c2ccc(/C=C/c3ccccc3)cc2)[C@H]1CO	.
CCCC(=O)N1CC2(C1)CN(C(=O)Nc1c(C)noc1C)[C@@H](CO)c1c2c2ccc(OC)cc2n1C	.
CCCC#Cc1ccc([C@H]2[C@H]3CN(S(=O)(=O)Cc4ccccc4)CCCCN3[C@H]2CO)cc1	.
SMILES	DUX4 txn inh
O=C(c1ccc(F)cc1)N1CC[C@@H]2[C@@H](CO)Nc3ccc(C#Cc4ccc(F)cc4)cc3[C@@H]21	-52.3
CCC(=O)Nc1ccc2c(c1)C(=O)N(C)C[C@H](OC)[C@@H](C)CN(C(=O)COC)[C@@H](C)CO2	.
C[C@@H]1CN([C@@H](C)CO)C(=O)c2ccccc2-c2ccccc2CO[C@H]1CN(C)Cc1cccc(C(=O)O)c1	.
C[C@@H]1CN([C@H](C)CO)C(=O)c2c(c3ccccc3n2C)-c2ccccc2CO[C@H]1CN(C)C(=O)c1cc(Cl)cc(Cl)c1	-40.9
CCC(=O)N1CCC2(CC1)CN(Cc1ccc3c(c1)OCO3)[C@H](CO)c1c2c2ccc(OC)cc2n1C	.
C[C@@H]1CN([C@H](C)CO)C(=O)CCCn2cc(nn2)CO[C@@H]1CN(C)S(=O)(=O)c1ccc(C#N)cc1	.
COc1ccc2c3c([nH]c2c1)[C@H](CO)N(C)CC31CCN(C(=O)NC(C)C)CC1	.
O=C(C[C@H]1CC[C@H]2[C@@H](COC[C@@H](O)CN2C(=O)Nc2ccccc2)O1)NCCc1ccncc1	.
COc1ccc2c3c(n(C)c2c1)[C@@H](CO)N(Cc1cccnc1)CC31CN(Cc2cccnc2)C1	.
O=C(Cc1ccccc1)N1CC(=O)N2[C@H](C1)[C@@H](c1ccc(C#CCc3ccccc3)cc1)[C@@H]2CO	-34
COCC(=O)Nc1ccc2c(c1)C(=O)N(C)[C@H]1CC[C@H](CC(=O)Nc3cn(C)nc3C)O[C@H]1CO2	.
COCC(=O)N1CC(=O)N2[C@@H](CO)[C@@H](c3ccc(C#Cc4cccnc4)cc3)[C@@H]2C1	.
C[C@@H]1CN([C@@H](C)CO)C(=O)c2c(c3ccccc3n2C)-c2ccccc2CO[C@@H]1CN(C)C	.
CC(C)(O)C#Cc1ccc([C@@H]2[C@@H](CO)N3CCCCN(Cc4ccccc4F)C[C@@H]23)cc1	.
CNC[C@@H]1Oc2ccc(NS(=O)(=O)c3cn(C)cn3)cc2CC(=O)N([C@@H](C)CO)C[C@H]1C	.
O=C(c1cnccn1)N1C[C@@H]2N[C@H](C1)C2c1ccc(/C=C/c2ccccc2)cc1 (stereo not given in full)	.
O=C(Nc1ccccc1F)N1CCCCN2[C@H](CO)[C@@H](c3ccc(C#Cc4cccnc4)cc3)[C@H]2C1	.
C/C=C/c1ccc([C@@H]2[C@H](CO)N3CCCCN(C(=O)Nc4ccc(OC)cc4)C[C@@H]23)cc1	.
CC(C)NC(=O)N(C)C[C@@H]1Oc2ncc(-c3ccccc3F)cc2C(=O)N([C@@H](C)CO)C[C@@H]1C	.
CCCC#Cc1ccc([C@H]2[C@@H](CO)N3CCCCN(Cc4ccncc4)C[C@@H]23)cc1	.
C[C@@H]1CN([C@@H](C)CO)C(=O)CCCn2cc(nn2)CO[C@H]1CN(C)CC1CCCCC1	.
CCC(=O)N1CCCCN2[C@@H](CO)[C@@H](c3ccc(-c4cccc(C#N)c4)cc3)[C@@H]2C1	.
CCCC#Cc1ccc([C@H]2[C@H](CO)N3C(=O)CN(C(=O)Nc4cccc(F)c4)C[C@@H]23)cc1	-69.3
COc1ccc(C#Cc2ccc3c(c2)[C@H]2[C@H](CCN2C(=O)c2cccc(F)c2)[C@@H](CO)N3)cc1	.
COc1ccc2c3c(n(C)c2c1)[C@H](CO)NCC31CN(Cc2ccccc2Cl)C1	.
SMILES	DUX4 txn inh
Cc1noc(C)c1NC(=O)N(C)C[C@H]1Oc2c(NS(=O)(=O)c3ccc(Cl)cc3)cccc2C(=O)N([C@@H](C)CO)C[C@H]1C	.
COc1ccccc1CNC(=O)C[C@H]1C[C@@H]2c3cc(NC(=O)CN(C)C)ccc3O[C@@H]2[C@H](CO)O1	.
O=C(c1cccc(F)c1)N1CC[C@@H]2[C@H](CO)Nc3ccc(C#Cc4ccc(F)cc4)cc3[C@@H]21	-41.7
CCNC(=O)Nc1ccc2c(c1)C(=O)N(C)[C@H]1CC[C@H](CC(=O)NCc3ccccc3F)O[C@@H]1CO2	.
COc1ccc2c3c([nH]c2c1)[C@H](CO)N(CC1CC1)CC31CN(C(=O)c2ccccc2)C1	-24.1
Cc1ccccc1-c1ccc(C2[C@@H]3CN(Cc4ccc5c(c4)OCO5)C[C@H]2N3)cc1 (stereo not given in full)	-36.8!
O=C(C[C@H]1C=C[C@@H](NC(=O)c2cccc(F)c2)[C@H](CO)O1)Nc1nccs1	.
CC(=O)N(C)C[C@@H]1OCc2ccccc2-c2c(n(C)c3ccccc23)C(=O)N([C@H](C)CO)C[C@@H]1C	.
O=C(NC1CCC1)[C@H]1[C@H](CO)[C@H]2Cn3c(ccc(-c4ccc(F)cc4)c3=O)[C@@H]1N2Cc1cocn1	.
